# A selection: hits, their analogues and other compounds. The true share with any hit is near 10%.
# BAZ2B block: inhibitors of human BAZ2B bromodomain | actives 4.4% (n = 360,000) | Q9UIF8 | AID 504333 | Potency, µM (highest dose often 114 µM), for the others: top-dose activity change, negative = inhibition, actives largely listed as inhibitors | AlphaScreen BAZ2B-H3K14Ac peptide displacement; further: on the % scale 0 is the no-effect control and ±100 the full control effect; nearly all actives have a fitted effect of over 60% in size
#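 AlphaScreen displacement of biotin-H3(5-23)K14Ac peptide (50 nM final) from BAZ2B (50 nM final) in PBS pH 7.4, 0.01% Tween-20; complex preformed 30 min RT, then compounds (top 110 uM) 30 min RT, beads 20 min dark.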
# L3MBTL1 inh: inhibitors of human L3MBTL1; Q9Y468; AlphaScreen L3MBTL1–H3K9me1 peptide binding; Potency, µM (top dose mostly 57.1 µM), for the others: top-dose activity, negative = inhibition, hits mostly inhibitors; actives 0.66% (n = 230,000); AID 485360; further: on the % scale 0 is the no-effect control and ±100 the full control effect; nearly all actives have a fitted effect of over 60% in size
# Target sequence (Q9Y468 whole entry, looked up): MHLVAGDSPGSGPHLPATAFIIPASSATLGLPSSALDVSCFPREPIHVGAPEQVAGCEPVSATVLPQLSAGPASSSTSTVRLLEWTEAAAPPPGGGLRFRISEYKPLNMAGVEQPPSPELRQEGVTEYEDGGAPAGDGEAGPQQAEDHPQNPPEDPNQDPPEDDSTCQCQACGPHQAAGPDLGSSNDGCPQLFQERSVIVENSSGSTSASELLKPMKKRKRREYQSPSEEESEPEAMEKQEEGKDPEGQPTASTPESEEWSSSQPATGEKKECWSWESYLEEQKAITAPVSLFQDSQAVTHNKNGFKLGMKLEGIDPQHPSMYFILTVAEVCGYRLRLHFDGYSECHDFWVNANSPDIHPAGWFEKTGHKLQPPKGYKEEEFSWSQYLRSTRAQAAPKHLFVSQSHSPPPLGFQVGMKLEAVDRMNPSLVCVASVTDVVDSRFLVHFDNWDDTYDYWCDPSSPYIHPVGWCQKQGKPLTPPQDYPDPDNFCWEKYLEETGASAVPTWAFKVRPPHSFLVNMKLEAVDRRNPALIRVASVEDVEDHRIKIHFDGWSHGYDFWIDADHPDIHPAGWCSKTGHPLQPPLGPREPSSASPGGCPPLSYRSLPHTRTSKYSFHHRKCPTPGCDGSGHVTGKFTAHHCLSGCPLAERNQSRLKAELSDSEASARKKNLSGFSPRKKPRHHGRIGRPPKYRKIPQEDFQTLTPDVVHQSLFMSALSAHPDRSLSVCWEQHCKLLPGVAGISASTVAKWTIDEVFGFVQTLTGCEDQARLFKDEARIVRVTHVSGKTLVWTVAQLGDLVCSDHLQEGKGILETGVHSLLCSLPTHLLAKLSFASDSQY
#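 Displacement of a biotinylated histone H3(1-15) peptide monomethylated at Lys9 (75 nM) from L3MBTL1 (50 nM) was measured by AlphaScreen after a 30 min room-temperature compound incubation; cefsulodin titration served as intraplate control.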
# JMJD2A Tudor: inhibitors of human JMJD2A Tudor domain. O75164. AlphaScreen JMJD2A-Tudor / H3K4me3 peptide binding. Potency, µM (titrated, usually from 114 µM), for inactives: at the highest dose activity change, negative = inhibition, most hits filed as inhibitors. actives 4.4% (n = 390,000). AID 504339; further: on the % scale 0 is the no-effect control and ±100 the full control effect; nearly all actives have a fitted effect of over 50% in size
# GLS inhibitor: inhibitors of human glutaminase (GLS); O94925; GLS enzymatic activity, qHTS titration; Potency, µM (titrated, usually from 45.5 µM), inactives show at the highest dose activity change, negative = inhibition, usual class: inhibitors; actives 0.21% (n = 410,000); AID 624170; further: on the % scale 0 is the no-effect control and ±100 the full control effect
#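 Glutamate formation by hKGA was monitored fluorometrically using coupled glutamate oxidase, HRP and Amplex Red. Substrate was added as 1 mM L-glutamine solution; incubation was 30 min at RT after an initial read.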
# HP1b chromo inh: HP1-beta chromodomain-methylated histone interaction inhibition. P83916. AlphaScreen HP1-beta / biotin-H3K9me3 peptide binding. Potency, µM (series often up to 114 µM), for the others: top-dose activity change, negative = inhibition, most hits filed as inhibitors. actives 0.56% (n = 390,000); further: nearly all actives have a fitted effect of over 70% in size
#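 Compound inhibition of the preformed complex between 50 nM HP1-beta and 50 nM biotinylated H3K9me3 peptide was read by AlphaScreen. Buffer was PBS pH 7.4 with 0.01% Tween-20. Incubations ran 30 min at room temperature, with 10 ug/mL donor/acceptor beads.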
# G9a inh: blocks human histone lysine methyltransferase G9a; Q96KQ7; G9a H3K9 monomethylation, AlphaScreen, 2 h; Potency, µM (series often up to 102 µM), for inactives: at the highest dose activity, negative = inhibition, most hits filed as inhibitors; actives 8.8% (n = 350,000); further: on the % scale 0 is the no-effect control and ±100 the full control effect; nearly all actives have a fitted effect of over 75% in size
#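 Compounds were preincubated with 20 nM G9a for 15 min, after which biotinylated H3K9 peptide (500 nM) and SAM (20 uM) started a 2 h room-temperature reaction. Monomethylated product was quantified by antibody-based AlphaScreen chemiluminescence.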
# The depositor's hits bear a star; u = inconclusive; x = not tested or not shown; [ ] = another dose, or the depositor's remark. The call rests on the fitted dose curve; in most records, active means well fitted curve in the direction sought with a large enough effect; inconclusive means small, poorly fitted or top-dose-only effect, or another doubt; inactive means no such curve, though single readings can be large; an effect the other way counts as inactive or inconclusive. Potency means the concentration at half of the fitted maximal effect.
SMILES,BAZ2B block,L3MBTL1 inh,JMJD2A Tudor,GLS inhibitor,HP1b chromo inh,G9a inh
Cc1cc(C)cc(N2CCn3c2nc2c3c(=O)n(Cc3c(F)cccc3Cl)c(=O)n2C)c1,-13%,x,-11%,-11%,33%,-2%[59 µM]
O=C(NC1CCCCC1)c1cc2c(cc1Cl)N1CCCCCC1=NS2(=O)=O,10%,4%,-2%,4%,19%,50µM*
COC1=C(Nc2ccc(C)cc2)C(=O)c2ccccc2C1=O,7.9µM*,16µM*,10µM*,-2%,16µM*,8.9µM*
CCOC(=O)C1Sc2ccccc2NC1=O (stereo unspecified),0%,x,-8%,-9%,38%,14%
CCn1ccnc1CNC(=O)CC1C(=O)NCCN1CC(c1ccccc1)c1ccccc1 (stereo unspecified),-1%,2%,-17%,-3%,30%,x
Cc1ccc2[nH]c(C)c(/C=N/Nc3nc4ccccc4s3)c2c1,u,-15%,45µM*,39%,-25%,u
CCOC(=O)c1c(NC(=O)/C=C/c2ccc(C)cc2)sc2c1CCCC2,16%,x,8%,9%,56%,23%[59 µM]
CCc1ccc(NC(=O)c2sc3nc(C)cc(C)c3c2NC(=O)c2ccccc2OC)cc1,-17%,x,-8%,-1%,49%,-3%[59 µM]
COc1ccccc1N/C(N)=N/c1nc(CSc2ccc(C)cc2)cc(=O)[nH]1,-28%,-3%,79µM*,8%,-12%,0%
COC(=O)C1CC1[C@H](NC(=O)c1cccnc1)c1ccccc1 (stereo partly specified),x,x,-8%,x,27%,x
CCNc1ncc2nc(-c3cc(F)cc(F)c3)c(=O)n(CCOC)c2n1,x,x,x,x,x,2%[0.501 µM]
CCCCc1ccc(/C=C2\C(=O)c3ccccc3C(O)=C2C(=O)OCC)cc1,22µM*,-20%,x,x,x,6.3µM*
Cc1cc(C)cc(NC(=O)CSc2nc(N)c(NC(=O)c3cccs3)c(=O)[nH]2)c1,-8%,15%,-15%,20%,15%,11µM*
O=C(O)COc1ccc(/C=C/c2nc(-c3ccccc3O)n[nH]2)cc1,-30%,u,-1%,18%,33%,13µM*
COc1ccc(NC(=S)Nc2cccnc2)c(OC)c1,-3%,7%,-2%,32%,16%,50µM*
CN(C)/C=C1/NC(=S)NC1=O,-8%,10%,8.9µM*,10µM*,89µM*,35µM*
O=C(O)CN1C(=O)/C(=C\c2ccccc2OCc2ccc(F)cc2)SC1=S,-34%,x,u,35%,-11%,50µM*
CC(C)N1C(=O)/C(=C\c2nc3ccccc3c(=O)n2-c2ccccc2)c2ccccc21,10µM*,-29%,35µM*,-1%,u,u
O=C1N(C2CCCC2)C[C@@H]2C[C@@H](c3cccn3-c3nccs3)N3CCC[C@@]123,0%,-1%,-19%,10%,11%,50µM*
CCN1C(=NCC(C)C)N[C@@H](c2cccc(C(F)(F)F)c2)C(C(=O)OC)=C1C,u,21%,18µM*,1%,31%,7%[12.7 µM]
COc1ccc(C(=O)Nc2ccc(Cl)c(S(=O)(=O)Nc3ccccc3OC)c2)cc1,-7%,2%,-23%,-4%,13%,-6%[59 µM]
CC(c1ccccc1)C1C(C#N)=C(N)OC2=C1C(=O)CC(C)(C)C2 (stereo unspecified),0%,-2%,-21%,x,33%,-2%
CCCCN(C)C(=O)C1CCCN(c2ncnc3onc(-c4ccc(F)cc4)c23)C1 (stereo unspecified),8%[57.1 µM],x,-20%,-3%,7%,-4%[59 µM]
Cc1ccc(OCCC(=O)OCC(=O)Nc2ccc3c(c2)OCCO3)cc1,7%,-3%,2%,-7%,23%,-21%
O=C(COc1ccc(S(=O)(=O)NCc2ccccc2)cc1Cl)NCc1ccncc1,-23%,x,-8%,-17%,33%,u
Cc1ccccc1CN1C(=O)c2ccccc2S(=O)c2ccc(C(=O)NCc3ccco3)cc21 (stereo unspecified),u,x,-16%,8%,20%,-10%[59 µM]
O=C(CCCCn1c(=O)c2ccccc2n(CC(=O)Nc2ccccc2)c1=O)NCc1ccccc1Cl,5%,x,-14%,-13%,5%,-31%[59 µM]
